Glyco luc inh = blocks N-linked glycosylation in D54 reporter cells. D54 ERlucT glycosylation luciferase reporter, 24 h; percent of 100 nM tunicamycin response. reporter increase, % at 12.5 µM. 360,000 compounds, 0.23% hits. AID 588692;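 active means mean luciferase reporter signal, scaled so untreated is 0 and the glycosylation-blocking control 100, at or above a set limit in every replicate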;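 further: luciferase carries N-glycosylation sites so blocking glycosylation raises the light; 0% = median of neutral control wells and 100% = median of 100 nM tunicamycin wells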
PglD inh = blocks C. jejuni PglD acetyltransferase activity; purified PglD enzyme, DTNB colorimetric CoA detection; inhibition, % at 12.5 µM; 360,000 compounds, 0.098% hits; in the data active means inhibition above about 16%, passing the limit was not always enough
Rtt109 Vps75 = blocks Candida albicans Rtt109/Vps75 acetyltransferase activity; Q5AAJ8; purified Rtt109/Vps75, ThioGlo CoA-SH fluorescence, 4 h; inhibition, % at 34.9 µM; 330,000 compounds, 0.16% hits; AID 540336;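 active means inhibition of at least 50% in every replicate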
Target sequence (Q5AAJ8 whole entry, looked up): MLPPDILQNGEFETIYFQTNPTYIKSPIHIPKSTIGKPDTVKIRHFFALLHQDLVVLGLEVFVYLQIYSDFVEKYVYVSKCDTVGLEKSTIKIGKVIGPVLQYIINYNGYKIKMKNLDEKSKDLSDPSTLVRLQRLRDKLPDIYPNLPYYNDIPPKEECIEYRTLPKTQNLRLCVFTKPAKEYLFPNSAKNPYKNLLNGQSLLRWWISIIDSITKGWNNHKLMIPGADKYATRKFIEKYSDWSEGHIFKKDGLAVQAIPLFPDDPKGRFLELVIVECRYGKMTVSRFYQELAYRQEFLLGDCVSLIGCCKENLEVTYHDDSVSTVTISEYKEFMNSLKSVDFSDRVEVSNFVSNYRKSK
DENV2 CPE = inhibitors of DENV2 cytopathic effect; 350,000 compounds, 1.7% hits; DENV2-infected cells, cytopathic effect rescue, plate reader; CPE inhibition, % at 9.99 µM; in the data active means CPE inhibition above about 20%, passing the limit was not always enough; tested in BHK-21 cells;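 further: 0% = median of neutral control wells and 100% = median of positive control wells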
Starred values were filed as active, the others as inactive; ? = inconclusive; nt = no result shown. This excerpt belongs to a sample that is enriched for hits.

SMILES | Glyco luc inh | PglD inh | Rtt109 Vps75 | DENV2 CPE
COc1cccc(CN2[C@@H]3CNC[C@H]2C3c2ccc(-c3cccc(OC)c3)cc2)c1 (stereo partly drawn) | nt | nt | nt | 12
N#CC(Cc1ccccc1OC(F)F)c1nc2ccccc2[nH]1 (stereo not drawn) | 1 | nt | 3 | 25*
C/C=C/c1ccc([C@H]2[C@@H](CO)N(C(C)=O)[C@H]2CNC(=O)c2ccccc2)cc1 | nt | -6 | nt | 24*
Cc1ccc(-c2cc(C(=O)N3CCCc4ccccc43)no2)cc1 | -3 | 0 | 1 | -5
CC(C)NC(=O)N(C)C[C@@H]1OCCCC[C@H](C)Oc2ccc(NS(=O)(=O)c3ccc(F)cc3)cc2C(=O)N([C@@H](C)CO)C[C@@H]1C | nt | -1 | nt | 8
Cc1noc(C)c1S(=O)(=O)Nc1ccc2c(c1)C(=O)N([C@H](C)CO)C[C@H](C)[C@H](CN(C)Cc1ccc3c(c1)OCO3)OCCCC[C@@H](C)O2 | nt | -3 | nt | 0
C[C@@H]1CCCCO[C@H](CN(C)Cc2ccncc2)[C@H](C)CN([C@H](C)CO)C(=O)c2cc(NC(=O)Nc3ccc4c(c3)OCO4)ccc2O1 | nt | -3 | nt | -1
C[C@]12C(=O)N(c3ccccc3)C(=O)N1[C@@H]1c3ccccc3OC[C@@H]1[C@H]2c1ccccc1 | 2 | 2 | 1 | 97*
C[C@H](CO)N1C[C@H](C)[C@H](CN(C)C(=O)Nc2ccc(C(F)(F)F)cc2)Oc2ccc(NC(=O)C3CCCCC3)cc2C1=O | nt | 1 | nt | 1
Cc1ccc(S(=O)(=O)N(C)C[C@H]2Oc3ccc(NC(=O)C4CC4)cc3CC(=O)N([C@H](C)CO)C[C@@H]2C)cc1 | nt | 15* | nt | 3
COC(=O)c1ccc2nc(-c3ccc(C#N)cc3)c(Cc3cccc(F)c3)n2c1 | 1 | 0 | nt | 41*
S=C1N(c2ccccc2)C(c2ccc(Br)cc2)N2CCCN12 (stereo not drawn) | 1 | 2 | nt | 42*
C[C@@H]1CCCCO[C@@H](CN(C)Cc2ccc(Cl)c(Cl)c2)[C@@H](C)CN([C@H](C)CO)C(=O)c2cc(NS(=O)(=O)c3ccc(Cl)cc3)ccc2O1 | nt | 4 | nt | 79*
CCCNC(=O)C[C@@H]1CC[C@H]2[C@@H](COC[C@@H](O)CN2CC2CCCCC2)O1 | nt | 1 | nt | 3
C[C@@H]1CN([C@@H](C)CO)C(=O)Cc2cc(N(C)C)ccc2O[C@@H]1CN(C)Cc1ccc(C(F)(F)F)cc1 | nt | 2 | nt | 27*
CO[C@H]1CN(C)C(=O)c2ccc(NC(=O)Nc3ccccc3)cc2OC[C@@H](C)NC[C@@H]1C | nt | -3 | nt | -5
CCN=C1NC(c2ccccc2C(F)(F)F)C(C(=O)OC)=C(C)N1C (stereo not drawn) | nt | nt | nt | 21*
O=C(Nc1ccccc1C(=O)N1CCOCC1)C1CC(=O)N(c2ccc(F)cc2)C1 (stereo not drawn) | 1 | -12 | -10 | ?
C[C@@H]1CN([C@@H](C)CO)C(=O)Cc2cc(NS(=O)(=O)c3ccccc3)ccc2O[C@@H]1CN(C)Cc1ccc(Oc2ccccc2)cc1 | nt | 2 | nt | 25*
CC(=O)N1CC2(C1)[C@H](c1ccc(-c3ccccc3C)cc1)[C@H](CO)N2C(C)=O | nt | nt | nt | -8
CC12CCC(=O)N1C(C(=O)Nc1nc(-c3ccccc3)cs1)CS2 (stereo not drawn) | -3 | nt | -3 | 29*
CCC(=O)c1ccc(OCC(=O)Nc2ccc3c(c2)OCCO3)cc1 | -1 | nt | ? | 2
C[C@@H]1CCCCO[C@H](CN(C)C(=O)Nc2ccc(C(F)(F)F)cc2)[C@H](C)CN([C@@H](C)CO)C(=O)c2cc(NC(=O)c3ccncc3)ccc2O1 | nt | 2 | nt | 22*
CC(O)(Cc1cccnc1)c1cccs1 (stereo not drawn) | 0 | nt | 0 | 77*
CC(C)C(=O)N(c1ccc2oc(=O)sc2c1)S(=O)(=O)c1ccccc1 | 2 | 9 | 14 | 2
SMILES | Glyco luc inh | PglD inh | Rtt109 Vps75 | DENV2 CPE
COC(=O)[C@]1(CO)N=C(c2ccc(OCCCO)cc2)O[C@@H]1c1ccccc1CN=[N+]=[N-] | nt | -2 | nt | 51*
COc1cccc(/C=C2\SC(=S)N(CCC(=O)N3CCCCC3)C2=O)c1 | 39* | -7 | -13 | 20
Cn1cnc(S(=O)(=O)N2C[C@H](O)COC[C@@H]3O[C@@H](CC(=O)NC4CCCC4)CC[C@H]32)c1 | nt | 8 | nt | 59*
C[C@@H]1CN([C@@H](C)CO)C(=O)c2cc(NS(=O)(=O)c3cn(C)cn3)ccc2O[C@@H](C)CCCCO[C@H]1CN(C)Cc1ccncc1 | nt | 2 | nt | 70*
C[C@@H]1CN([C@@H](C)CO)S(=O)(=O)c2ccc(Br)cc2O[C@H]1CN(C)C(=O)CN(C)C | 0 | -3 | nt | 18
COc1cccc(C#Cc2ccc3c(c2)[C@H]2[C@H](CCN2C(=O)c2ccc4c(c2)OCO4)[C@@H](CO)N3)c1 | nt | nt | nt | 13
O=C(C1CC1)N1CC(=O)N2[C@H](C1)[C@@H](c1ccc(C#CC3CCCC3)cc1)[C@@H]2CO | nt | nt | nt | -17
CCOC(=O)c1ccc(N=c2sc(C(=O)OC)cc(=O)n2CCCN2CCOCC2)cc1 | 16 | 2 | 6 | -6
Cc1ccc(S(=O)(=O)N(C)C[C@H]2OCCCC[C@H](C)Oc3ccc(NS(=O)(=O)c4c(C)noc4C)cc3C(=O)N([C@@H](C)CO)C[C@H]2C)cc1 | nt | -2 | nt | 49*
COc1ccc(C)cc1Nc1n[n+](-c2ccccc2)c(-c2ccc(OC)c(OC)c2OC)s1 | 2 | -3 | -9 | 92*
Cc1noc(C)c1S(=O)(=O)N(C)C[C@@H]1OCCCC[C@H](C)Oc2ccc(NS(=O)(=O)c3cccs3)cc2C(=O)N([C@@H](C)CO)C[C@H]1C | nt | 5 | nt | -14
O=C(OCC(=O)N1CCc2ccccc21)[C@@H]1CCCN1S(=O)(=O)c1ccccc1F | 3 | 2 | 13 | 49*
CCN(C(=O)c1ccc2c(SCC(=O)O)c3c(nc2c1)CCC3)c1cc(Cl)ccc1OC | 3 | -4 | 5 | 50*
CCCNC(=O)N1CC2(C1)[C@H](c1ccccc1)[C@H](CO)N2Cc1cccc(F)c1 | nt | nt | nt | -6
CCCNC(=O)C[C@H]1CC[C@H]2[C@@H](COc3ccc(NC(=O)c4ccno4)cc3C(=O)N2C)O1 | nt | 0 | nt | -3
COc1ccc(S(=O)(=O)Nc2ccc3c(c2)C(=O)N([C@H](C)CO)C[C@@H](C)[C@@H](CN(C)S(C)(=O)=O)OCCCC[C@H](C)O3)cc1 | nt | 0 | nt | 0
C[C@@H]1CCCCO[C@@H](CN(C)C(=O)Nc2ccc(F)cc2)[C@H](C)CN([C@H](C)CO)C(=O)c2cc(NC(=O)c3ccncc3)ccc2O1 | nt | 0 | nt | 27*
C[C@H](CO)N1C[C@H](C)[C@H](CN(C)C(=O)Nc2cccc3ccccc23)OCCCC[C@H](C)Oc2ccc(NC(=O)NC3CCCCC3)cc2C1=O | nt | 4 | nt | 5
COc1cccc(-c2ccc([C@@H]3[C@@H](CO)N4CCCCN(S(=O)(=O)c5cccs5)C[C@@H]34)cc2)c1 | nt | -2 | nt | 12
COc1cc(C(=O)NC2CCN(C)CC2)ccc1Nc1ncc2c(n1)N(CCc1ccccc1)CCC(=O)N2C | 62* | 4 | 32 | -7
C[C@@H]1CN([C@H](C)CO)C(=O)c2cccc(NC(=O)CCCCCC(=O)Nc3ccccc3N)c2O[C@H]1CN(C)Cc1ccc2c(c1)OCO2 | nt | nt | nt | -5
COc1ccc(NC(=O)N[C@H]2CC[C@@H](CCn3cc(C4(O)CCCC4)nn3)O[C@@H]2CO)cc1 | nt | -1 | nt | 93*
C[C@H]1CN([C@@H](C)CO)C(=O)c2cc(NC(=O)Cn3cnnn3)ccc2O[C@H]1CN(C)Cc1ccc(C(=O)Nc2ccccc2N)cc1 | nt | 3 | nt | 43*

Assay outcomes as filed in PubChem BioAssay.
